High-throughput results from PubChem.
ERa coact pot = enhancers of ERα–SRC-1 coactivator binding, primary screen, biochemical, TR-FRET, ERα LBD, low estradiol; coactivator binding (% of control), % at 25.6 µM; TR-FRET ERalpha-LBD/SRC-Cy5 coactivator binding, 2 h; 100 = basal binding, no effect; AID 639, 2007; hit rate 1.3% among 86,000; Estrogen receptor (Homo sapiens), P03372; in the data active = activity above about 200%;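 note: binding measured in presence of low estradiol as agonist stimulus; 0% = peptide alone without receptor and 100% = receptor with peptide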
FAK inh = FAK kinase inhibitors, primary screen, biochemical; hit rate 0.84% among 97,000; biochemical FAK kinase activity assay; inhibition, %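 (tested at 7 µM)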; Focal adhesion kinase 1 (Homo sapiens), Q05397; in the data active = inhibition above about 19%;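 note: 0% = DMSO and 100% = reference compound high control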
ERa coact inh = ERα–SRC-1 coactivator interaction inhibitors, primary screen, biochemical, TR-FRET, ERα LBD, estradiol-bound; Estrogen receptor (Homo sapiens), P03372; TR-FRET ER-alpha LBD / SRC-1 peptide; inhibition, % at 25.6 µM; hit rate 1.7% among 86,000; AID 629, 2007; in the data active = inhibition above about 50%;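 note: 0% = receptor plus peptide control and 100% = peptide only without receptor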
ERb SRC1 inh = inhibitors of ERβ-SRC1 coactivator interaction, primary screen, biochemical, TR-FRET, ERβ LBD, SRC-1 peptide. Estrogen receptor beta (Homo sapiens), Q92731. TR-FRET ER-beta LBD / SRC1-Cy5 peptide binding; receptor agonist-loaded with 1 µM estradiol. inhibition, % at 25.6 µM. hit rate 1.3% among 86,000. AID 633, 2007;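 active = compounds whose percent inhibition of the receptor-coactivator binding signal exceeds about 50% in the single-dose screen, limit read from the data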;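 note: 0% = receptor plus peptide wells without compound and 100% = peptide-only wells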
Smad3 inh = Smad3/FoxH1 peptide binding inhibitors, primary screen, biochemical, TR-FRET; inhibition, % at 25 µM; Mothers against decapentaplegic homolog 3 (Homo sapiens), P84022; TR-FRET Smad3/Dy647-FoxH1 peptide binding, europium anti-His; hit rate 0.29% among 88,000;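 active = compounds that reduce the energy-transfer binding signal between the protein and its labelled peptide by more than half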;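 note: 0% = Smad3 plus labelled peptide maximal FRET and 100% = peptide-only background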
Target sequence (P84022 whole entry, looked up): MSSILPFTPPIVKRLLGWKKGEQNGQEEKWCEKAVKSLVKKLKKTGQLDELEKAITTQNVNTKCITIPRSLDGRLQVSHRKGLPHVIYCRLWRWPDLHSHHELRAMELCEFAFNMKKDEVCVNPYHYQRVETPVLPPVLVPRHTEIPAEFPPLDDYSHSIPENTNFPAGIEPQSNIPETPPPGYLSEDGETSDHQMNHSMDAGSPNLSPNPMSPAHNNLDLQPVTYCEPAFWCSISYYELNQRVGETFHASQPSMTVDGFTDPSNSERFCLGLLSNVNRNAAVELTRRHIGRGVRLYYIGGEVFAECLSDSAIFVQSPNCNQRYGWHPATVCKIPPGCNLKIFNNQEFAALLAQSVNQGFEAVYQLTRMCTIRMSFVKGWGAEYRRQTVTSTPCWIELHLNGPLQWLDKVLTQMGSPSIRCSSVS
Starred values were filed as active, the others as inactive; · = no result shown; [ ] = remark or other dose. In the library only some 3.3% were active in any assay of this set; here they are far more common.

SMILES | ERa coact pot | FAK inh | ERa coact inh | ERb SRC1 inh | Smad3 inh
O=C/C(=C\Nc1ccc(Cl)cn1)c1nc2ccccc2o1 | 165.4 | 0.6 | 54.4*[fluorescence artefact?] | 32.1 | -5.6
N#C[C@H]1CN[C@H](N)N[C@@H]1N | · | · | · | · | -15.4
COc1cccc(CN(C)CC(=O)NC(=O)NCc2ccco2)c1 | 102.9 | 6.8 | 57.5*[fluorescence artefact?] | 38.7 | -8.0
CSc1nc2ccccc2n1Cc1cccc(F)c1 | 92.8 | 3.8 | 1.9 | 74.9*[fluorescence artefact?] | 7.3
Cc1cc(NC(=O)c2oc3ccccc3c2C)ccc1-n1cnnn1 | 130.9 | -0.3 | 65.2*[fluorescence artefact?] | 50.4*[fluorescence artefact?] | 5.7
CCn1c(=N)c(C(N)=O)cc2c(=O)n3cccc(C)c3nc21 | 64.7 | 6.5 | 50.0* | 36.8 | 1.4
N#C/C(=C\N1CCNC1=S)C(=O)c1ccc2ccccc2c1 | · | · | · | · | 19.5
O=S(=O)(O)c1cc(O)c2c(O)c(N=Nc3cccc4ccccc34)c(S(=O)(=O)O)cc2c1 | · | · | · | · | 2.7
Cc1ccc(C2/C(=C(/O)c3ccccc3)C(=O)C(=O)N2CCN2CCOCC2)o1 (stereo not given) | 103.6 | 0.0 | -5.8 | 1.7 | 0.9
COc1ccc(-n2nnnc2SCC(=O)c2ccc3c(c2)OCCO3)cc1 | 307.1*[fluorescence artefact?] | -4.8 | -9.0 | -12.4 | 5.6
CC(C)c1ccc(O)c(O)c(=O)c1 (tested in a mixture with another compound) | · | · | · | · | 16.0
c1ccc(-c2noc(-c3ccc4ccccc4c3)n2)nc1 | 112.7 | · | 3.4 | -3.3 | -9.3
C[C@]12CC[C@@H]3c4ccc(O)cc4C(=O)C[C@H]3[C@@H]1CC[C@@H]2O | 705.4* | · | 3.5 | 0.9 | 4.8
C=C(C)C(=O)OC1(C(F)(F)F)Oc2cc(C)ccc2NC1=O (stereo not given) | 79.0 | -0.8 | -0.4 | 2.2 | -1.5
CN(C)c1ccc(/C=C2\C(=O)N(c3ccc([N+](=O)[O-])cc3)N=C2N2CCOCC2)cc1 | 90.9 | 20.5* | -39.7 | -4.5 | -10.0
COc1ccccc1-c1nnc2n1N=C(c1ccc(O)c(O)c1)CS2 | 49.6 | 8.8 | 60.1*[fluorescence artefact?] | 74.5*[fluorescence artefact?] | 16.3
O=C(Cn1c(=O)n(Cc2ccco2)c(=O)c2c3c(sc21)CCCC3)Nc1ccccc1 | 106.8 | 0.6 | -9.2 | -11.5 | 3.4
CCc1cccc(CC)c1NC(=O)C1CC(=O)N(c2ccc3c(c2)OCCO3)C1 (stereo not given) | · | -1.7 | · | · | ·
CC1Cc2ccccc2N1C(=O)CSc1nnnn1C(C)C (stereo not given) | 106.3 | 1.3 | -14.3 | -7.7 | -21.1
Cc1ccc(-c2nc(NC(=O)CSc3nnnn3-c3ccccc3)ns2)cc1 | 219.2* | -2.7 | 15.3 | 15.1 | -5.8
O=c1c2ccccc2nc2n1CC/C2=C/N1CCN(c2cccc(C(F)(F)F)c2)CC1 | 59.2 | -0.1 | 70.5*[fluorescence artefact?] | 99.6*[fluorescence artefact?] | -8.9
NC(=O)Cn1c(=O)n(Cc2ccco2)c(=O)c2c3c(sc21)CCCCC3 | 16.7 | 9.9 | 91.2*[fluorescence artefact?] | 90.3*[fluorescence artefact?] | 10.8
O=C(Cc1ccccc1)Nc1ccc2oc(-c3ccncc3)nc2c1 | 299.3*[fluorescence artefact?] | · | 51.5*[fluorescence artefact?] | 47.3 | 10.3
Nn1c(COc2ccccc2)nnc1SCC(=O)O | 251.7*[fluorescence artefact?] | -0.4 | -1.6 | -2.9 | 6.7
O=C(NCc1ccco1)c1ccc2c(=O)n(Cc3ccco3)c(SCC(=O)N3CCCC3)nc2c1 | 192.7 | 9.4 | 15.1 | 8.2 | -1.4
SMILES | ERa coact pot | FAK inh | ERa coact inh | ERb SRC1 inh | Smad3 inh
Cc1ccc([C@@H](O)c2cnc(C)n2Cc2ccccc2)cc1 | · | · | · | · | 9.1
Cc1ccc2oc(=O)c3cnn(CC(=O)N4CCCc5ccccc54)c3c2c1 | 265.4*[fluorescence artefact?] | -6.0 | -7.7 | -8.0 | -8.0
CCOC(=O)NCc1ccc2c(c1)cc(C)n2C | · | 1.1 | · | · | ·
CCOc1ncccc1C(=O)OCC(=O)Nc1cc(C)ccc1C | 118.3 | -0.5 | 1.6 | 6.7 | -4.2
CCSc1nnc(NC(=O)C2Cc3ccccc3CN2C(=O)c2ccco2)s1 (stereo not given) | 128.4 | 12.6 | 52.5* | 43.3 | 9.3
Nc1nc(Cl)cc(NCCO)n1 | · | · | · | · | 2.8
Cc1ccc(C2C(C#N)=C(N)Oc3c2sc2ccccc32)o1 (stereo not given) | 74.1 | 6.7 | 69.8*[fluorescence artefact?] | 69.8*[fluorescence artefact?] | 8.1
COc1ccccc1-c1cc(C(=O)NC(C)C)no1 | 99.9 | -1.6 | -0.1 | 1.1 | 4.4
Cc1ccc(S(=O)(=O)N2CCC(C(=O)Nc3nnc(-c4ccco4)s3)CC2)cc1 | 200.1*[fluorescence artefact?] | 4.1 | 25.0 | 21.1 | 12.4
O=C(NCC1c2ccccc2CCN1C(=O)CN1CCOCC1)C1CCCCC1 (stereo not given) | 110.6 | -3.0 | 5.7 | 0.8 | 63.2*[fluorescence artefact?]
OC(Cc1ccccc1)(Cc1ccccc1)c1ccccc1 | · | · | · | · | -1.8
COc1ccc(-c2nnc(-c3cccnc3)o2)cc1 | 96.8 | -4.9 | -2.6 | -11.6 | -3.8
O=C(O)CCCCn1ccc(=O)[nH]c1=O | · | · | · | · | -6.9
Fc1ccc(-c2nnc(-n3nnc4ccccc43)c3ccccc23)cc1 | 156.5 | 2.0 | 57.8* | 47.3 | -1.9
CCN1C(=O)c2cccc3c(NC(=O)c4ccc(OC)c(OC)c4)ccc1c23 | 115.5 | -7.5 | -10.8 | 0.3 | 6.6
O=C(CCC(=O)c1cccs1)Nc1ccc(F)c(F)c1F | 97.3 | -2.0 | 1.7 | 0.1 | 3.5
CC(=O)Oc1ccc2ccccc2c1C(NC(=O)Cc1ccccc1)c1ccc(Cl)cc1 (stereo not given) | · | 7.7 | · | · | ·
CS(=O)(=O)c1ccc2nc(NC(=O)CCC(=O)c3cccs3)sc2c1 | 67.2 | 5.9 | 67.7* | 39.6 | 7.1
c1nnc(NCNc2nncs2)s1 | · | · | · | · | 7.6
CC1(C)[C@H]2CC[C@]1(C)[C@H](OC(=O)CSC#N)C2 | · | · | · | · | -4.7
Nc1ccc(C(=O)C[C@H](N)C(=O)O)cc1O | · | · | · | · | 2.7
COc1cc2c3cc1Oc1c(OC)c(OC)cc4c1[C@@H](Cc1ccc(O)c(c1)Oc1ccc(cc1)C[C@@H]3N(C)CC2)CN(C)C4 | · | · | · | · | -7.0
O=C(O)[C@@H]1[C@H](C(=O)Nc2ccccc2)[C@@H]2C=C[C@H]1O2 | · | · | · | · | 9.3
CCOc1ccc2c3c(c(=O)oc2c1OCC)CCCC3 | 112.2 | 2.0 | 83.8*[fluorescence artefact?] | 3.7 | -14.1
O=C(O)/C(=C\c1ccncc1)c1cccc2ccccc12 | · | · | · | · | 6.9
SMILES | ERa coact pot | FAK inh | ERa coact inh | ERb SRC1 inh | Smad3 inh
CC1(C)C(=O)C2(CCCCC2)C(=O)OC1c1ccc(O)cc1 (stereo not given) | 218.5* | 1.4 | -7.3 | -6.1 | -10.4
O=C/C(=C\Nc1ccc(Cl)cn1)c1nc2cc(Cl)ccc2o1 | 40.5 | 3.8 | 87.6*[fluorescence artefact?] | 55.9*[fluorescence artefact?] | 6.3
Cc1ccc(C)n1-c1ccc(C(=O)O)cc1 | 19.4 | -1.2 | 54.1*[fluorescence artefact?] | 46.3 | 28.9
COCCNS(=O)(=O)c1ccc(C2CNC(=O)C2)cc1 (stereo not given) | 103.2 | 1.2 | -2.3 | -13.9 | 6.0
NCCOC[C@H](N)C(=O)O | · | · | · | · | 3.3
Cc1ccc2c(=O)cc(C(F)F)oc2c1 | 65.3 | 3.7 | 55.2*[fluorescence artefact?] | 5.3 | 3.6
O=C1CN2CCN(CC2)CC(=O)Nc2ccc(cc2)S(=O)(=O)c2ccc(cc2)NC(=O)CN2CCN(CC2)CC(=O)Nc2ccc(cc2)S(=O)(=O)c2ccc(cc2)N1 | · | · | · | · | -3.0
